Laboratory results taken from PubChem BioAssay (NCI).
About 83,000 compounds went through this panel and 20% of them were active in at least one assay; those are over-represented in the sample as a whole.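 Plates (96-well) were seeded with cells, treated with compound at one concentration, and incubated for 48 hours before percent growth was determined.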 A number with no mark means an inactive call. Calls of active or inactive are those of the source. The calls were made as follows: active = growth percent below 10; inactive = the rest.

Key:
Experiment in all cases: NCI-60 one-dose screen, 48 h (100 = growth as untreated, 0 = no growth, -100 = all killed)
DU-145 prostate = conditions: 10 µM unless noted
K-562 leukemia = conditions: 10 µM unless noted
MALME-3M melanoma = conditions: 10 µM unless noted
MDA-MB-231 breast = conditions: 10 µM unless noted
SF-268 CNS = conditions: 10 µM unless noted
SF-295 CNS = conditions: 10 µM unless noted
SF-539 CNS = conditions: 10 µM unless noted
UACC-257 melanoma = conditions: 10 µM unless noted
M14 melanoma = conditions: 10 µM unless noted
HCT-15 colon = conditions: 10 µM unless noted
HT29 colon = conditions: 10 µM unless noted
SNB-19 CNS = conditions: 10 µM unless noted
U251 CNS = conditions: 10 µM unless noted
PC-3 prostate = conditions: 10 µM unless noted
SK-MEL-5 melanoma = conditions: 10 µM unless noted
UACC-62 melanoma = conditions: 10 µM unless noted
LOX IMVI melanoma = conditions: 10 µM unless noted
SK-MEL-28 melanoma = conditions: 10 µM unless noted
RXF 393 renal = conditions: 10 µM unless noted
SNB-75 CNS = conditions: 10 µM

| Compound | growth (DU-145 prostate) | growth (K-562 leukemia) | growth (MALME-3M melanoma) | growth (MDA-MB-231 breast) | growth (SF-268 CNS) | growth (SF-295 CNS) | growth (SF-539 CNS) | growth (UACC-257 melanoma) | growth (M14 melanoma) | growth (HCT-15 colon) | growth (HT29 colon) | growth (SNB-19 CNS) | growth (U251 CNS) | growth (PC-3 prostate) | growth (SK-MEL-5 melanoma) | growth (UACC-62 melanoma) | growth (LOX IMVI melanoma) | growth (SK-MEL-28 melanoma) | growth (RXF 393 renal) | growth (SNB-75 CNS) |
| --- | --- | --- | --- | --- | --- | --- | --- | --- | --- | --- | --- | --- | --- | --- | --- | --- | --- | --- | --- | --- |
| Cc1c(C(=N)C(C#N)C#N)c(=N)oc2c1ccc1ccccc12 | 103% | 72.8% | 111% | 97.9% | 88.4% | 96.5% | 94.1% | 60.6% | 88% | 74.2% | 93.3% | 103% | 87.4% | 97.8% | 83.7% | 78.3% | 92.8% | 124% | – | – |
| O=C(Nc1cccc(-n2cc(-c3ccncc3)c(-c3ccc(Cl)c(O)c3)n2)c1)Nc1cc(C(F)(F)F)cc(C(F)(F)F)c1 | -28.2% (active) | -19.5% (active) | -23% (active) | -88.9% (active) | -36.4% (active) | – | -63% (active) | -50.9% (active) | -37.2% (active) | -7.23% (active) | – | 11.3% | -83.8% (active) | -32.4% (active) | -94.7% (active) | -65.6% (active) | -94.1% (active) | -62.4% (active) | -66.7% (active) | – |
| Cn1c2ccc(Br)cc2c2c3c(c4c5ccccc5[nH]c4c21)C(=O)N(O)C3=O | -71.1% (active) | -8.92% (active) | -85% (active) | -74.1% (active) | -45.7% (active) | – | -92.6% (active) | -33.7% (active) | -78.2% (active) | – | -76.4% (active) | -35.8% (active) | -71% (active) | -43.9% (active) | -97.8% (active) | -72.3% (active) | -80.9% (active) | -79.3% (active) | -99.5% (active) | -86.9% (active) |
| Cc1[nH]c2ccc(F)cc2c1CCNC(=O)C1CCN(C(=O)c2ccccc2)CC1 | 82.9% [25 µM] | 90.4% [25 µM] | 75.6% [25 µM] | 79.4% [25 µM] | 79.5% [25 µM] | 96.1% [25 µM] | 86.4% [25 µM] | 98.3% [25 µM] | 98.3% [25 µM] | 94.4% [25 µM] | 95.2% [25 µM] | 86.3% [25 µM] | 90.7% [25 µM] | 71% [25 µM] | – | 82.5% [25 µM] | – | 96.4% [25 µM] | – | – |
| Clc1cc2c(nn1)Nc1ccccc1S2 | 109% | 98.2% | 103% | 114% | 102% | 108% | 89% | 73.5% | 107% | 101% | 102% | 88.5% | 97.3% | 92.4% | 95% | 95.2% | 98.6% | 109% | – | – |
| C=CCSc1n[nH]c(-c2cccs2)n1 | 121% | 85.6% | 110% | 121% | 111% | 106% | 98.3% | 76.4% | 104% | 103% | 102% | 103% | 99.3% | 108% | 104% | 101% | 99.8% | 129% | – | – |
| Cc1ccc(-c2cc3nc(C(Cl)Cl)nc(-c4cccnc4)n3n2)cc1 | -22% (active) | 9.52% (active) | 5.51% (active) | 2.53% (active) | 25.7% | 4.01% (active) | 63% | 86% | 61% | -23.4% (active) | -27% (active) | 23.4% | -15.3% (active) | -4% (active) | 44.8% | 33.3% | – | 53.2% | – | – |
| Nc1nnc(-c2ccc3ccccc3c2O)o1 | 117% | 93.5% | 89.1% | 92.4% | 94.8% | – | 95.7% | 102% | 86.4% | – | 105% | 97.1% | 90.4% | 82.8% | 94.8% | 97.5% | 85.3% | 97.8% | 99.2% | – |
| O=C(/C=C/c1ccccc1)c1cccc(O)c1 | 56.4% | 51.3% | 101% | – | 85% | 96.8% | – | 99.5% | 68.1% | – | 32.3% | – | 61.9% | 103% | 107% | – | 81.7% | 104% | 107% | – |
| Cc1ccc(-c2nc(C(Cl)Cl)n3nc(-c4ccccc4)cc3n2)cc1 | -9.74% (active) | 21.2% | 74.7% | 11.5% | 8.85% (active) | 66.2% | 29.8% | 94.1% | 95.7% | -26.8% (active) | -43.6% (active) | 27.4% | -42.1% (active) | -13% (active) | 78.5% | -8.44% (active) | – | 85.9% | – | – |
| CC(=O)Nc1ccc(S(=O)(=O)n2ccc(-c3ccc4c(c3)CCC(C)(C)O4)n2)cc1 | 83.5% | 36.7% | 82.5% | 88.6% | 77.3% | 60.2% | 73.8% | 46% | 64.7% | 59.3% | – | 73.3% | 66% | 44.4% | 26.3% | 62.4% | 64.1% | 93.1% | – | 81.4% |
| COc1ccc(-c2c(N)n[nH]c2-c2cc(OC)c3c(c2)OCCO3)cc1 | 96.1% | 12.1% | 39.3% | 87.7% | 79.9% | – | – | 88.1% | 65.2% | – | 29.7% | 84.9% | 77.6% | 66.9% | 69.8% | 71% | 69.8% | 80.7% | 74% | 57.4% |
| Cc1ccc(-c2cc3nc(-c4ccccc4)nc(C(Cl)Cl)n3n2)cc1 | -93.9% (active) | 20.2% | -3.1% (active) | -49.7% (active) | -56.6% (active) | -69.8% (active) | -60.4% (active) | 18.3% | 96.2% | -30.4% (active) | -47.1% (active) | -40.1% (active) | -83.5% (active) | -76% (active) | – | -65.3% (active) | – | 34.6% | – | – |
| COC(=O)c1cc(=O)nc(N/N=C/c2ccco2)s1 | 112% | 101% | 108% | 117% | 106% | – | 108% | 117% | 121% | – | 106% | 105% | 104% | 95.7% | 99.6% | 106% | 101% | 104% | 102% | 96.2% |
| COc1ccc(Cn2cc3c(c2-c2cc(OC)c(OC)c(OC)c2)CCc2cnoc2-3)cc1 | 20.2% | 14.6% | – | 14% | 40.9% | 1.12% (active) | 2.64% (active) | 67.6% | 7.62% (active) | 17.5% | 11% | 44.3% | 29.3% | 25.7% | 17% | 40.5% | 38.1% | 45% | 17.1% | – |
| O=S(=O)(NCCNc1nccc(-c2c(-c3ccc(F)cc3)nc3sccn23)n1)c1ccc(F)cc1 | 75.9% | 56.7% | 76.8% | 78.4% | 79.2% | – | 102% | 102% | 73.7% | 59% | – | 88.5% | 79.8% | 75.3% | 70.8% | 71.6% | 58.3% | 87.6% | 70% | – |
| COc1ccc2cc(-c3ccc(-c4ccc(C(=N)N)cc4)s3)ccc2c1 | 61% | 40% | 104% | 100% | 94.6% | 101% | 98.9% | 104% | 97.6% | 62% | 19.8% | 95.9% | 101% | 88.6% | 94.8% | 99.3% | – | 107% | – | – |
| CC(C)(C)NCCC(O)c1cc2c(Cl)cc(Cl)cc2c2cc(C(F)(F)F)ccc12 (configuration not stated) | -95.1% (active) | -72.2% (active) | -53.3% (active) | -74.4% (active) | -88.6% (active) | – | -82.2% (active) | -81.7% (active) | -77.4% (active) | – | – | -70.9% (active) | -94.2% (active) | -92.3% (active) | -63.2% (active) | -77.3% (active) | -70.7% (active) | -91.6% (active) | -95.9% (active) | – |
